{"source": "the supplement of paper PMC3334620", "note": "The full ranking holds about 33,000 sequences; the median of “E-score (-0.5 to 0.5)” is about -0.0014, and the highest 2% start at about 0.25. The entries come from a sample that favours the highest values as a whole.", "data": [{"molecular_target": "T1, Cad1 (UniProt P24813)", "T1 sequence": "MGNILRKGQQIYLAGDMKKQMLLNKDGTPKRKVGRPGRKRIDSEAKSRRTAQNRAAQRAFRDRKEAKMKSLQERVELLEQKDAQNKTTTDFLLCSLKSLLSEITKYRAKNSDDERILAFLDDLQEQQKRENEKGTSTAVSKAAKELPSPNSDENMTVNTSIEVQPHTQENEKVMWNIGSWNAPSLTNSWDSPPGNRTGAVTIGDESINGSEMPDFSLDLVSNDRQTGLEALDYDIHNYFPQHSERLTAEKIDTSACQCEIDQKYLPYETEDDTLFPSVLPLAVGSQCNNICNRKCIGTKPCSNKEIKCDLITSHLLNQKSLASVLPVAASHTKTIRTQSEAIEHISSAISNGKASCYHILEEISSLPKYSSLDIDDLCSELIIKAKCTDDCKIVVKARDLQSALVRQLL", "assay": "PBM E-score (8-mer binding enrichment) (E-score (-0.5 to 0.5)); higher = stronger / more preferred TF binding", "conditions": "protein concentration: 100 nM; construct: GST-full length", "method": "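Universal 'all 10-mer' protein binding microarrays (Agilent AMADID 015681) probed with GST-tagged S. cerevisiae TFs (full-length or DBD) made by in vitro transcription/translation (PURExpress), about 100-200 nM. Bound TF was detected with fluorescent anti-GST. Each ungapped 8-mer (which stands for itself and its reverse complement) is scored by the PBM enrichment score (E-score), a modified Wilcoxon-Mann-Whitney statistic from -0.5 to +0.5, computed with the Universal PBM Analysis Suite. Scale: above 0.35 generally sequence-specific binding.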", "values": [{"sequence": "AGCGAAAA", "PBM E-score": -0.0296}, {"sequence": "GATGACTA", "PBM E-score": 0.172}, {"sequence": "AAATTAGA", "PBM E-score": 0.191}, {"sequence": "TAAACCCA", "PBM E-score": 0.119}, {"sequence": "ACAAATTA", "PBM E-score": 0.295}, {"sequence": "GAAGATTA", "PBM E-score": 0.181}, {"sequence": "TCCTCCCA", "PBM E-score": -0.144}, {"sequence": "GAGAGCCC", "PBM E-score": -0.458}, {"sequence": "AAGTAACA", "PBM E-score": 0.0629}, {"sequence": "TGAGCGAA", "PBM E-score": 0.123}, {"sequence": "AGCAATCA", "PBM E-score": 0.216}, {"sequence": "AATATTAG", "PBM E-score": 0.213}, {"sequence": "GCTGATAA", "PBM E-score": 0.161}, {"sequence": "GCGCGTAA", "PBM E-score": 0.293}, {"sequence": "CATTAATC", "PBM E-score": 0.153}, {"sequence": "ACGAATAA", "PBM E-score": -0.0279}, {"sequence": "GCTGACTA", "PBM E-score": 0.335}, {"sequence": "CCAGATGA", "PBM E-score": -0.131}, {"sequence": "CTCCGCAG", "PBM E-score": 0.00742}, {"sequence": "CGCTGACG", "PBM E-score": 0.0393}, {"sequence": "TTAACTAA", "PBM E-score": 0.291}, {"sequence": "AGGTCCGG", "PBM E-score": 0.0244}, {"sequence": "AAGTTGGT", "PBM E-score": 0.252}, {"sequence": "CGGACGAA", "PBM E-score": 0.274}, {"sequence": "AATCATGG", "PBM E-score": 0.048}, {"sequence": "CTTACAAA", "PBM E-score": 0.372}, {"sequence": "ATAGATAA", "PBM E-score": 0.125}, {"sequence": "CTCTCCTA", "PBM E-score": -0.129}, {"sequence": "ACAATACA", "PBM E-score": 0.0445}, {"sequence": "GAATTCGC", "PBM E-score": -0.0565}, {"sequence": "GACATGTA", "PBM E-score": 0.0721}, {"sequence": "TCCGGAAA", "PBM E-score": 0.252}, {"sequence": "TAATATCA", "PBM E-score": 0.167}, {"sequence": "CCTCCTTC", "PBM E-score": -0.165}, {"sequence": "CACAGCGA", "PBM E-score": 0.133}, {"sequence": "CCCCAAGG", "PBM E-score": -0.307}, {"sequence": "AGAATTAT", "PBM E-score": 0.191}, {"sequence": "GATAATCA", "PBM E-score": 0.169}, {"sequence": "TGTTATAA", "PBM E-score": 0.253}, {"sequence": "ACATTTAG", "PBM E-score": -0.126}, {"sequence": "AACATTAA", "PBM E-score": 0.127}, {"sequence": "CATAGCGG", "PBM E-score": -0.142}, {"sequence": "ATACCATG", "PBM E-score": -0.0699}, {"sequence": "ATTGTCCA", "PBM E-score": 0.132}, {"sequence": "GCAACGAA", "PBM E-score": 0.275}, {"sequence": "AGCGAAAT", "PBM E-score": -0.184}, {"sequence": "ACTCTCGA", "PBM E-score": 0.141}, {"sequence": "AACTGATA", "PBM E-score": 0.0697}, {"sequence": "AGACCACA", "PBM E-score": -0.0838}, {"sequence": "ACAGAAAG", "PBM E-score": -0.0964}, {"sequence": "CTATATAA", "PBM E-score": 0.0617}, {"sequence": "AGTGCGTC", "PBM E-score": -0.0502}, {"sequence": "AAAATAAA", "PBM E-score": 0.128}, {"sequence": "CTAAGACC", "PBM E-score": -0.0662}, {"sequence": "ACTCGCGG", "PBM E-score": 0.0242}, {"sequence": "CCCGGAAA", "PBM E-score": 0.134}, {"sequence": "AGTTAGTC", "PBM E-score": -0.0819}, {"sequence": "ATGATTAG", "PBM E-score": 0.094}, {"sequence": "GAATATTA", "PBM E-score": 0.227}, {"sequence": "CACCGACA", "PBM E-score": -0.0582}, {"sequence": "ACTAAGCG", "PBM E-score": 0.3}, {"sequence": "TAAGAACA", "PBM E-score": 0.275}, {"sequence": "ATTTTCCG", "PBM E-score": 0.304}, {"sequence": "ATTTAATG", "PBM E-score": 0.213}, {"sequence": "CCAAAATA", "PBM E-score": 0.147}, {"sequence": "GATTGTAC", "PBM E-score": -0.082}, {"sequence": "GCCATAAA", "PBM E-score": 0.125}, {"sequence": "AGCAACGG", "PBM E-score": 0.0958}, {"sequence": "CGTTGCTA", "PBM E-score": 0.103}, {"sequence": "AGAGAGGC", "PBM E-score": -0.297}, {"sequence": "ATGAACTA", "PBM E-score": 0.0699}, {"sequence": "AGCCGCTG", "PBM E-score": -0.0754}, {"sequence": "AATAAGAG", "PBM E-score": 0.0662}, {"sequence": "GGCGCTTA", "PBM E-score": -0.0696}, {"sequence": "CGCGGATC", "PBM E-score": 0.0644}, {"sequence": "AATCGATG", "PBM E-score": 0.271}, {"sequence": "ACGTAAGT", "PBM E-score": -0.102}, {"sequence": "GAATCCAA", "PBM E-score": -0.0184}, {"sequence": "AGTATTAA", "PBM E-score": 0.0712}, {"sequence": "TCACGTGA", "PBM E-score": 0.125}, {"sequence": "AATTCCAG", "PBM E-score": 0.257}, {"sequence": "CATGGAAA", "PBM E-score": 0.161}, {"sequence": "CTTCGTTA", "PBM E-score": -0.0282}, {"sequence": "ATACGTAC", "PBM E-score": -0.0354}, {"sequence": "ATTATTCA", "PBM E-score": 0.26}, {"sequence": "CACGCGAA", "PBM E-score": 0.0527}, {"sequence": "AGCGCTGA", "PBM E-score": 0.258}, {"sequence": "AACGCACC", "PBM E-score": -0.0282}, {"sequence": "AGAAAGCC", "PBM E-score": -0.051}, {"sequence": "AATATTTG", "PBM E-score": 0.255}, {"sequence": "ACGTTTGA", "PBM E-score": 0.0358}, {"sequence": "CTTTATAA", "PBM E-score": 0.101}, {"sequence": "GCCCCAGA", "PBM E-score": -0.158}, {"sequence": "CCGCGAAA", "PBM E-score": 0.0147}, {"sequence": "GTCTGCGA", "PBM E-score": 0.0486}, {"sequence": "ACTTAGTG", "PBM E-score": -0.142}, {"sequence": "AGCTCGCC", "PBM E-score": -0.0374}, {"sequence": "AACGGGAA", "PBM E-score": 0.00234}, {"sequence": "AAGTTGAG", "PBM E-score": 0.0317}, {"sequence": "CTGTCGGC", "PBM E-score": -0.107}, {"sequence": "ACAGCGCC", "PBM E-score": -0.0091}, {"sequence": "AGCGGATA", "PBM E-score": -0.0234}, {"sequence": "AATGCCGT", "PBM E-score": 0.107}, {"sequence": "AATCGCGA", "PBM E-score": 0.196}, {"sequence": "CCTAATAA", "PBM E-score": 0.0868}, {"sequence": "TGTCGCAA", "PBM E-score": -0.137}, {"sequence": "AACACGAT", "PBM E-score": 0.123}, {"sequence": "CGTGCGAA", "PBM E-score": 0.036}, {"sequence": "AATAAATT", "PBM E-score": 0.282}]}]}
